Assay [1] in a line: Primary qHTS for inhibitors of SARS-S pseudo-typed particle cell entry (AID 1479145). Further: on the % scale 0 is the no-effect control and ±100 the full control effect; nearly all actives have a fitted effect of over 45% in size. In general terms: qHTS replaces the single test concentration by a dilution series.
Assay [2] in a line: Confirmatory qHTS for VERO E6 Cytotoxicity Assay: Counterscreen for SARS-CoV-2 CPE Assay (AID 1508605). Further: nearly all actives have a fitted effect of over 60% in size. Further: potency means the concentration at half of the fitted maximal effect.
The nature of assay [3]: Confirmatory qHTS to identify inhibitors of SARS-CoV-2 cell entry (AID 1645844). Further: potency means the concentration at half of the fitted maximal effect; nearly all actives have a fitted effect of over 45% in size. Put shortly:
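HEK293-ACE2 cells were pretreated 1 h with compound, then infected with MLV-based pseudoparticles bearing C-terminally truncated Wuhan-Hu-1 spike for 48 h at 37C; luciferase luminescence normalized to spike PP and bald PP wells.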

The nature of assay [4]: Primary qHTS to identify inhibitors of SARS-CoV-2 cell entry (AID 1645846). Further: nearly all actives have a fitted effect of over 45% in size. Further: potency means the concentration at half of the fitted maximal effect. The settings on record: activity change, negative = inhibition: at 57.1 µM (top of the series) unless noted. Summed up:
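HEK293-ACE2 (Expi293F, stable hACE2), 1500 cells/well, o/n 37C; cpd 23 nL pin, 1 h; MLV-PP w/ SARS-CoV-2-S (Wuhan-Hu-1, Δ19 C-term); 48 h 37C; Bright-Glo luminescence; normalized vs S-PP and bald PP.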

A short description of assay [5]: Inducers of the Endoplasmic Reticulum Stress Response (ERSR) in human glioma: Validation (AID 504836; active means well fitted curve in the direction sought with a large enough effect; an effect the other way counts as inactive or inconclusive; further: 0% is about no effect). Summed up: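 Stably transfected U87-MG glioma cells carrying a GRP78-based luciferase sensor; 16 h compound incubation. Luminescence end-point read 10 min after Bright-Glo addition at room temperature.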
Assay [6] in a line: qHTS for Inhibitors of the Functional Ribonucleoprotein Complex (vRNP) of Lassa (LASV) Arenavirus: LASV Primary Screen - GLuc reporter signal (AID 1347082; calls by dose curve; tested in HEK293 reporter line; further: nearly all actives have a fitted effect of over 60% in size; further: potency means the concentration at half of the fitted maximal effect; on activity change, negative = inhibition: on the % scale 0 is the no-effect control and ±100 the full control effect).
A short description of assay [7]: qHTS for Inhibitors of the Functional Ribonucleoprotein Complex (vRNP) of Lassa (LASV) Arenavirus: Viability assay - alamar blue signal for LASV Primary Screen (AID 1347083; calls by dose curve; tested in HEK293 reporter line; further: nearly all actives have a fitted effect of over 80% in size; further: potency means the concentration at half of the fitted maximal effect).
Assay [8] has as its target Nucleoprotein (Lymphocytic choriomeningitis virus (strain Armstrong)) (UniProt P09992). Briefly: qHTS for Inhibitors of the Functional Ribonucleoprotein Complex (vRNP) of Lymphocytic Choriomeningitis Arenaviruses (LCMV): LCMV Primary Screen - GLuc reporter signal (AID 1347086). Further: nearly all actives have a fitted effect of over 70% in size. Further: potency means the concentration at half of the fitted maximal effect. On activity change, negative = inhibition: on the % scale 0 is the no-effect control and ±100 the full control effect.
Assay [9] is described as follows: Cytotoxicity counterscreen for inhibitors of SARS-CoV-2 cell entry (AID 1645845). Further: nearly all actives have a fitted effect of over 50% in size. Further: potency means the concentration at half of the fitted maximal effect. Put shortly: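 HEK293-ACE2 cells (Expi293F stably expressing human ACE2) seeded overnight, then compound for 1 h plus 48 h at 37C. Viability as ATP content by luminescence; normalized to wells with cells and media-only wells.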
A general note: Counterscreens check selectivity or assay interference.

Assay [10] can be described thus: qHTS profiling of the MIPE4 collection as inhibitors of Plasmodium falciparum (3D7) proliferation (AID 743344; call rule not given here;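 further: scaled between DMSO vehicle wells and 0.29 µM artemisinin as full inhibition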). The settings on record: P. falciparum 3D7 in erythrocytes, SYBR Green DNA fluorescence, 72 h; at 28.5 µM (top of the series) unless noted. Summed up: (§1)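 Erythrocytes infected with P. falciparum (0.3% parasitemia, 2.5% hematocrit) incubated with compounds 72 h at 37 C, 5% CO2. Lysis with saponin/Triton buffer containing SYBR Green I, overnight at room temperature in the dark; DNA fluorescence (485/535 nm) normalised to 0.29 uM artemisinin and DMSO.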

Assay [11] in a line: qHTS profiling of the MIPE4 collection as inhibitors of Plasmodium falciparum (DD2) proliferation (AID 743345; call rule not given here). The settings on record: P. falciparum Dd2 in erythrocytes, SYBR Green DNA, 72 h; at 28.5 µM (top of the series) unless noted. Summed up: as §1
The nature of assay [12]: qHTS profiling of the MIPE4 collection as inhibitors of Plasmodium falciparum (DD2) proliferation (Rep 2) (AID 743346; call rule not given here). The settings on record: P. falciparum Dd2 in erythrocytes, SYBR Green DNA, 72 h; at 28.5 µM (top of the series) unless noted. Put shortly: as §1
Assay [13] in a line: qHTS profiling of the MIPE4 collection as inhibitors of Plasmodium falciparum (HB3) proliferation (AID 743347; call rule not given here;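 further: plate controls were DMSO vehicle wells for no effect and artemisinin wells for full effect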). The settings on record: P. falciparum HB3 in erythrocytes, SYBR Green DNA, 72 h; at 28.5 µM (top of the series) unless noted. Put shortly: as §1
Assay [14] is described as follows: Primary qHTS for Huh7 cytotoxicity: counterscreen for inhibitors of MERS-S pseudotyped particle cell entry (AID 1479147). The settings on record: outcome: dose series up to 57.1 µM unless noted.
Assay [15] can be described thus: Primary qHTS for inhibitors of MERS-S pseudo-typed particle cell entry (AID 1479149). Further: on the % scale 0 is the no-effect control and ±100 the full control effect; nearly all actives have a fitted effect of over 60% in size.
The nature of assay [16]: Primary qHTS for Vero E6 cytotoxicity: counterscreen for inhibitors of SARS-S pseudo-typed particle cell entry (AID 1479150). The settings on record: outcome: dose series up to 57.1 µM unless noted.
Assay [17] concerns the target Alpha-galactosidase (Coffea arabica) (UniProt Q42656). Briefly: Counterscreen for Glucocerebrosidase Inhibitors: qHTS Assay for Coffee Bean alpha-Galactosidase at pH 4.5 (AID 957; active means well fitted curve in the direction sought with a large enough effect; an effect the other way counts as inactive or inconclusive;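 further: plate controls were enzyme alone for no effect and no enzyme for full effect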). Summed up:
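Coffee bean enzyme (2 nM) with 80 uM 4-methylumbelliferyl alpha-D-galactopyranoside in 50 mM citric acid, 0.005% Tween-20, pH 4.5, 20 min at room temperature; compounds 0.7 nM–77 uM. Stopped at pH 10, fluorescence 365/440 nm; AC50 from Hill fits.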

Assay [18] has the same target. As to the kind of experiment: Counterscreen for Glucocerebrosidase Inhibitors: qHTS Assay for Coffee Bean alpha-Galactosidase at pH 5.9 (AID 998; active means well fitted curve in the direction sought with a large enough effect; an effect the other way counts as inactive or inconclusive;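 further: plate controls were uninhibited enzyme for no effect and no-enzyme basal signal for full effect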). Summed up: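 Green coffee bean enzyme (2 nM) with 4-methylumbelliferyl alpha-D-galactopyranoside (80 uM) in 50 mM citric acid, 0.005% Tween-20, pH 5.9, 20 min at room temperature; compounds 0.7 nM–77 uM. Stopped at pH 10, fluorescence Ex365/Em440; Hill-fit AC50.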

Inconclusive results are not listed. Calls of active or inactive are those of the source. Unless noted, the call rests on the fitted dose curve.

Nucleoprotein (Lymphocytic choriomeningitis virus (strain Armstrong)), sequence (P09992 whole entry, looked up): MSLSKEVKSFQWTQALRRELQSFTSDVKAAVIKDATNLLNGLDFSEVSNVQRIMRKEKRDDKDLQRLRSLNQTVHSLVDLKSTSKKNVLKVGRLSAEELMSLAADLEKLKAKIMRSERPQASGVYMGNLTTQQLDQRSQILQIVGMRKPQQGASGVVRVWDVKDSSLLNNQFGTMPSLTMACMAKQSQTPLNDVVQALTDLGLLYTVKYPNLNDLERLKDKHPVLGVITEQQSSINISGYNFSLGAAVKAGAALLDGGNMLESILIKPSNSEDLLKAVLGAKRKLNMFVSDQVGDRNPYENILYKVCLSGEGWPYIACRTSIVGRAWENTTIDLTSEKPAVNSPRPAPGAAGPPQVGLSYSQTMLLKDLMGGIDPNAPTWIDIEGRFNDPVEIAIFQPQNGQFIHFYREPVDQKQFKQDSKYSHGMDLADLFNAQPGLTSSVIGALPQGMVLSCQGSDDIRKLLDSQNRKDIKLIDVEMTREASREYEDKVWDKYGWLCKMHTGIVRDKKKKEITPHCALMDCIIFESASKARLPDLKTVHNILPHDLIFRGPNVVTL
Alpha-galactosidase (Coffea arabica), sequence (Q42656 whole entry, looked up): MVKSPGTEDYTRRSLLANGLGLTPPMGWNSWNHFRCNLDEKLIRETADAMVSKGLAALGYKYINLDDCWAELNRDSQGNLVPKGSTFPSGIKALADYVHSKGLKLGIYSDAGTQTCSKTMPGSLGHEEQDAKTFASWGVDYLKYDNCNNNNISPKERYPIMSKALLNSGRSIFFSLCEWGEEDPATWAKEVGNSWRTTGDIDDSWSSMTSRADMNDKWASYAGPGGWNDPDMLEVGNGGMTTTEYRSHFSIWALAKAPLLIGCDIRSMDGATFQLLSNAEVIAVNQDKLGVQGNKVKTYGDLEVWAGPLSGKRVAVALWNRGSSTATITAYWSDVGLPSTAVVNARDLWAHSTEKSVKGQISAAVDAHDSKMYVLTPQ

Consider `CC#CCn1c(N2CCC[C@@H](N)C2)nc2c1c(=O)n(Cc1nc(C)c3ccccc3n1)c(=O)n2C`, for which, in assay [1], the Potency entry was “inactive”.
On to `CC(C)(C)Cn1c(N)nc2ccc(-c3[nH]c(C(C)(C)C)nc3-c3ccc(F)cc3)nc21`, for which the Potency in assay [2] is 11.2 µM (active).
For the compound `NC(=O)c1cccc2cn(-c3ccc([C@@H]4CCCNC4)cc3)nc12`, the Potency entry in [2] is “inactive”. Also, in assay [3], the Potency was 4.29 µM (active).
In the case of `CC(C)(N)c1ccc(-c2nc3ccccc3nc2-c2ccccc2)cc1`, the activity change, negative = inhibition in assay [4] was -19.6%.
Regarding `CCCCCC[C@@H](O)C/C=C\CCCCCCCC(=O)O`, in assay [4], the activity change, negative = inhibition is -16.6%.
`OC[C@H]1O[C@@H](n2cnc3c(NC4CCCC4)ncnc32)[C@H](O)[C@@H]1O`: the compound was classed as inactive in assay [5]. Further, the Potency entry in assay [6], in [7] and in assay [8] was “inactive” in each case.
As to `C[C@]1(c2nc3c(C(N)=O)cccc3[nH]2)CCCN1`, the Potency result in assay [6], in assay [8] and in [9] was “inactive” in each case. The Potency in assay [7] was 2.73 µM (active). The activity change, negative = inhibition in assay [4] was -3.68%.
For the compound `O=C(Nc1ccc(Oc2ccnc3[nH]ccc23)c(F)c1)c1cccn(-c2ccc(F)cc2)c1=O`, the Potency result in [6], in assay [7] and in [9] was “inactive” throughout. For the same compound, the activity change, negative = inhibition in assay [4] was -21.9%.
Turning to `COc1cc(O)c2c(c1)C1OC1C[C@H](O)[C@H](O)C(=O)C=CC[C@H](C)OC2=O` (some centres not stated), the Potency in assay [6] is 34.3 µM (active); in [7], 38.5 µM (active); in assay [8] it was 34.3 µM (active); in [4] it was 35.5 µM (active).
As to `COc1cc(C(=O)N2CCC(N3CCN(C)CC3)CC2)ccc1Nc1ncc2c(n1)N(C)c1ccccc1C(=O)N2C`, the Potency entry in [6] is “inactive”. For the same compound, the Potency was 17.2 µM (active) in assay [7], 10.9 µM (active) in assay [8] and 31.6 µM (active) in assay [4].
For the compound `COc1cc2c(cc1-c1c(C)noc1C)ncc1[nH]c(=O)n([C@H](C)c3ccccn3)c12`, the Potency in assay [6] is 13.7 µM (active); in [7], 17.2 µM (active); in assay [8] it was 9.68 µM (active). In addition, in assay [9], the Potency result is “inactive”. The activity change, negative = inhibition in assay [4] was -29%.
The matching figures for `Cc1ccc2nc(NC(=O)CSc3nc4c(c(=O)n3-c3ccccc3)SCC4)sc2c1`: 19.3 µM (active), 17.2 µM (active), 8.63 µM (active), “inactive” and -16.9%.
As to `C[C@@H](NCc1cc2ccccc2[nH]1)c1cccc2ccccc12`, the Potency result in assay [6], in [7] and in assay [8] was “inactive” each time. The Potency in assay [9] was 31.6 µM (active).
For the compound `O=C(CCCCCCC(=O)Nc1cccnc1)NO`, the Potency entry in assay [6], in assay [8] and in assay [4] was “inactive” in each case. Moreover, in assay [7], the Potency is 19.3 µM (active).
Consider `CN1N=C(N)c2cn([C@@H]3O[C@H](COP(=O)(O)O)[C@@H](O)[C@@H]3O)c3ncnc1c23`, for which the Potency entry in assay [6] and in assay [8] was “inactive” in each case. Further, the Potency in [7] was 34.3 µM (active). In addition, the activity change, negative = inhibition in assay [4] was -94.7%.
Take `Cc1ccc2nc(NCCN)c3ncc(C)n3c2c1`: the Potency in assay [6] was 17.2 µM (active); in assay [7] it was 19.3 µM (active); in assay [3], 19.2 µM (active).
With `CC(C)c1cc(-c2n[nH]c(=O)n2-c2ccc3c(ccn3C)c2)c(O)cc1O`, the Potency in assay [6] was 0.385 µM (active); in assay [7] it was 0.243 µM (active); in [8] it was 0.306 µM (active). Further, the activity change, negative = inhibition in assay [4] was -96%.
Regarding `O=c1[nH]c(=O)n([C@H]2C[C@@H](O)[C@@H](CO)O2)cc1C=CBr`, the compound was classed as inactive in assay [5]. For the same compound, the parasite growth, % of DMSO control in [10] stood at 139%. The parasite growth remaining, % of DMSO control (lower = more inhibition) in [11] is 118%. Besides, in assay [12], the parasite growth, % of control (lower = inhibition) amounted to 157%. Also, in [13], the growth, % of control was 652%. For the same compound, the Potency result in assay [6], in assay [7] and in [8] was “inactive” each time.
For `COc1cc(Nc2ncc(F)c(Nc3ccc4c(n3)N(COP(=O)(O)O)C(=O)C(C)(C)O4)n2)cc(OC)c1OC`, the Potency entry in [6], in [9] and in assay [4] was “inactive” in each case. The Potency in assay [7] is 2.43 µM (active).
With `CN(C)Cc1cccc(N=C(c2ccccc2)c2c(O)[nH]c3cc(C(=O)N(C)C)ccc23)c1`, the Potency result in assay [6], in assay [8] and in assay [9] was “inactive” in each case. The Potency in [7] was 13.7 µM (active).
As for `C[S+](C)CCC(N)C(=O)O` (configuration not stated), the Potency entry in assay [6], in [7], in assay [15] and in assay [9] was “inactive” throughout. In addition, the compound was classed as inactive in assay [14] and in assay [16]. In addition, the activity change, negative = inhibition in assay [4] was -29.8%.
Consider `CC(C)=CC[C@@H](O)C1=CC(=O)c2c(O)ccc(O)c2C1=O`, for which the Potency entry in assay [6], in [7], in assay [8], in assay [9] and in assay [4] was “inactive” throughout.
In the case of `O=C1c2ccccc2-c2n[nH]c3cccc1c23`, the outcome in assay [17], in assay [18] and in assay [5] was inactive. Also, the Potency result in assay [6], in [8] and in assay [9] was “inactive” each time. In addition, the Potency in assay [7] is 30.6 µM (active).
In the case of `Oc1ccc(-c2ccc(-c3cc(Nc4cccc(CNC5CC5)c4)n[nH]3)cc2)c(O)c1`, the Potency in [6] was 24.3 µM (active); in assay [7] it was 3.06 µM (active); in assay [8], 12.2 µM (active); in assay [4], 10 µM (active).
With `COc1ccc(Nc2cc(-c3cnc(N)nc3)nc(N3CCOCC3)n2)cn1`, the Potency in assay [6] was 12.2 µM (active); in [7], 3.85 µM (active); in assay [3], 0.341 µM (active).
For `CC(C)C(C)C=CC(C)C1CCC2C3=CC=C4CC(O)CCC4(C)C3CCC21C` (configuration not stated), in [10], the parasite growth, % of DMSO control worked out at 96.2%. The figures for the Potency in [6], in [7] and in assay [8] were 27.3 µM (active), 38.5 µM (active) and 7.69 µM (active), respectively. The Potency entry in assay [9] and in [4] was “inactive” throughout.
On to `CCc1ccc(C(=O)Nc2cc(CN3CCN(C)CC3)cc(C(F)(F)F)c2)cc1C#Cc1cnc2ccnn2c1`, for which the Potency entry in assay [6] was “inactive”. The Potency in assay [7] is 21.7 µM (active); in assay [9] it was 31.6 µM (active).

The record behind these values is PubChem BioAssay (NCATS).
